# Rows were chosen to be rich in hits. Some 10% of all compounds tested hit in one or more screens of this group.
# GPT2 inhibitor: inhibitors of human GPT2 alanine aminotransferase | Q8TD30 | Recombinant GPT2, coupled pyruvate oxidase/HRP Amplex Red fluorescence | Potency, µM (doses to about 57.7 µM), inactives show at the highest dose activity change, negative = inhibition, usual class: inhibitors | 100,000 tested, 0.25% active | AID 1671188; also: % is scaled to controls: 0 for no effect and ±100 for the full control effect; nearly all actives have a fitted effect of over 60% in size
#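 Fluorescence of coupled pyruvate oxidase/HRP/Amplex Red system (50uM Amplex, 30 min, dark) reports pyruvate formed by GPT2. Enzyme reaction: 10ng/uL GPT2, 2mM L-alanine, 250uM a-KG, 30 min room temperature, pH 7.5; 50uM AOA control.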
# 3T3 cytotox: NIH 3T3 cell cytotoxicity | AID 1345082 | NIH 3T3 viability, CellTiter-Glo ATP luminescence, 48-72 h | Potency, µM (series often up to 96.7 µM), for inactives: top-dose activity change, negative = cytotoxicity, hits mostly inhibitors | 94,000 tested, 4.3% active; also: % is scaled to controls: 0 for no effect and ±100 for the full control effect; nearly all actives have a fitted effect of over 55% in size
#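 Cytotoxicity is measured as loss of cellular ATP: NIH 3T3 cells (400/well) are exposed to compound for 48 or 72 hr at 37 °C, then CellTiter-Glo luminescence is imaged after 10 min at room temperature.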
# hNpr1 antagonist: blocks ANP-stimulated signaling of human Npr1 receptor; P16066; HEK293 hNpr1 GloSensor cGMP, ANP-stimulated luminescence; Potency, µM (series often up to 46.3 µM), for the others: at the top dose activity change, negative = inhibition, usual class: inhibitors; 76,000 tested, 1.6% active; AID 1347048; calls by dose curve; also: % is scaled to controls: 0 for no effect and ±100 for the full control effect; nearly all actives have a fitted effect of over 60% in size
#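 Compound pre-incubated 30 min at room temperature on GloSensor-loaded HEK293 cells stably carrying hNpr1 and the pGS-40F cGMP biosensor. Stimulation uses hNppA at 0.1 nM final; luminescence is taken at baseline and 20 min post-agonist.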
# HEK cytotox: kills HEK 293 cells | 94,000 tested, 6.6% active | Potency, µM (doses to about 115 µM), for the others: at the highest dose activity change, negative = cytotoxicity, usual class: inhibitors | HEK 293 viability, ATP luminescence (CellTiter-Glo), 48-72 h; also: % is scaled to controls: 0 for no effect and ±100 for the full control effect; nearly all actives have a fitted effect of over 60% in size
#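 Pintool-delivered compounds were incubated with HEK 293 cells (250 cells/well) at 37 degree Celsius for 48 or 72 hr. ATP-dependent luminescence (CellTiter-Glo) then reported remaining viable cells.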
# Luciferase inh: blocks purified firefly luciferase enzyme activity; P08659; purified P. pyralis luciferase, luminescence, biochemical; Potency, µM (titrated, usually from 115 µM), actives largely listed as inhibitors; 76,000 tested, 2.5% active; AID 1347043; also: % is scaled to controls: 0 for no effect and ±100 for the full control effect; nearly all actives have a fitted effect of over 65% in size
#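 Purified 10nM P. pyralis luciferase with 10uM D-luciferin and 10uM ATP in 50mM Tris acetate pH 7.5, 10mM Mg acetate, 0.01% Tween-20, 0.05% BSA. qHTS titration; luminescence read by CCD imager.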
# Npr1 antag conf: hNpr1 antagonism, confirmation assay. shares compounds with hNpr1 antagonist. HEK293 hNpr1 cGMP GloSensor luminescence, ANP-stimulated. Potency, µM (top dose mostly 57.6 µM), inactives show top-dose activity change, negative = inhibition, usual class: inhibitors. 1,400 tested, 76% active; calls by dose curve; also: nearly all actives have a fitted effect of over 70% in size
# Npr2 selectivity: antagonizes human Npr2, subtype selectivity check | 1,400 tested, 67% active | Potency, µM (top dose mostly 57.6 µM), without a hit: at the highest dose activity change, negative = inhibition, usual class: inhibitors | shares compounds with hNpr1 antagonist | HEK293 hNpr2 GloSensor cGMP luminescence, CNP-stimulated; calls by dose curve; also: nearly all actives have a fitted effect of over 70% in size
# FLuc inh counter: inhibits firefly luciferase, false Npr1 antagonist flag; shares compounds with hNpr1 antagonist; purified FLuc enzyme, luminescence, Km substrate; Potency, µM (highest dose often 57.6 µM), inactives show top-dose activity change, negative = inhibition, usual class: inhibitors; 1,400 tested, 0.7% active; AID 1347047; also: 0% is about no effect
# GloSensor ctrl: control cell line activity, Npr1 antagonist counter-screen; shares compounds with hNpr1 antagonist; HEK293 GloSensor cGMP, SNP-stimulated, luminescence; Potency, µM (top dose mostly 57.6 µM), inactives show at the top dose activity change, negative = inhibition, most hits filed as inhibitors; 1,400 tested, 69% active; calls by dose curve; also: % is scaled to controls: 0 for no effect and ±100 for the full control effect; nearly all actives have a fitted effect of over 70% in size
# * hit, by the source's call; i = inactive; ? = inconclusive; / = no result shown; [ ] = remark or other dose. Unless noted, calls follow the shape of the dose curve; as a rule, active = well fitted curve in the direction sought with a large enough effect; inconclusive = small, poorly fitted or top-dose-only effect, or another doubt; inactive = no such curve, though single readings can be large; an effect the other way counts as inactive or inconclusive. Potency is read from the fitted curve at half-maximal effect.
SMILES,GPT2 inhibitor,3T3 cytotox,hNpr1 antagonist,HEK cytotox,Luciferase inh,Npr1 antag conf,Npr2 selectivity,FLuc inh counter,GloSensor ctrl
O=C1COc2ccc(Nc3ccc(Cl)cc3)nc2CN1Cc1nc2ccccc2s1,-13%[88.5 µM],40µM*,?,32µM*,i,?,?,-3%[86.2 µM],?
COc1ccc(OC)c(NC(=O)Cn2c(N3CCc4ccccc4C3)nc(C)cc2=O)c1,i,28µM*,?,32µM*,i,?,?,1%,?
O=C(NCC1CC1)c1nc2c(o1)CCN(Cc1ccc(F)cc1F)CC2,-1%[88.5 µM],?,25µM*,?,i,22µM*,22µM*,-1%[86.2 µM],20µM*
O=c1n(-c2ccncc2)nc2n1CCN(Cc1ccc(C(F)(F)F)cc1)C2,-6%,?,16µM*,13µM*,i,15µM*,17µM*,4%[86.2 µM],12µM*
O=C1COc2ccc(OCc3cncs3)nc2CN1CCOc1ccccc1,-1%[88.5 µM],?,32µM*,?,i,40µM*,31µM*,-2%[86.2 µM],?
Cn1c2c(c3cc(F)ccc31)CN(C(=O)Nc1ccc(Cl)cc1Cl)CC2,i,?,-13%,?,i,/,/,/,/
CCC(=O)N1CCN(c2nc3c(s2)CC(C(=O)Nc2ccc(F)cc2C)CC3)CC1 (stereo not given),i,-16%,-16%,?,i,/,/,/,/
O=C1Nc2ccccc2CC12CN(CC1CCNCC1)C2,2%[88.5 µM],i,/,i,/,/,/,/,/
COc1cccc(CC(=O)N2CCCn3nc(C)c(-c4ccccc4-c4ccccc4)c32)c1,5%[88.5 µM],79µM*,?,?,i,?,31µM*,2%[86.2 µM],-25%[86.2 µM]
O=C(Nc1ccncc1)C1=NO[C@@H]2CN(c3ccccc3)C[C@H]12,4%[88.5 µM],-26%[138 µM],-12%[70.6 µM],?,i,/,/,/,/
CCn1c2c(c(=O)n1-c1ccccc1)CCN(C(=O)c1ccc(Oc3ccccc3)cc1)C2,-13%,?,8.9µM*,?,i,8.6µM*,11µM*,0%,7.7µM*
CC(C)N[C@@H]1CO[C@H](CNC(=O)CC(C)(C)C)[C@H]1O,i,i,1%[70.6 µM],i,i,/,/,/,/
Cc1ccc(-c2c(C(=O)NCC3CCCCC3)nc3sccn23)cc1,i,?,/,?,/,/,/,/,/
COC1C(=O)N(c2cccc(F)c2)C12CCN(Cc1sccc1C)CC2 (stereo not given),-7%,?,-10%,?,i,/,/,/,/
O=C(Nc1ccc(Cl)cc1)[C@@H]1COCC(=O)N1Cc1ccc(F)cc1,2%,?,1%,-21%,i,/,/,/,/
O=C(c1ccc(Cl)nc1)N1CCCC1C(=O)N1CCCC1c1nc2ccncc2[nH]1 (stereo not given),i,-21%,/,-2%,/,/,/,/,/
COc1ccccc1CNC(=O)C1(c2ccc(NS(C)(=O)=O)cc2)CCCCC1,i,?,-1%,8%,i,/,/,/,/
COc1cccc(-c2ccccc2NC(=O)C2CCN(C/C(C)=C/c3ccccc3)CC2)c1,-21%,?,-28%,?,i,/,/,/,/
CCn1nc(CC(C)C)cc1C(=O)NCCS(=O)(=O)c1ccc(F)cc1,-7%,-22%,-1%,-26%,i,/,/,/,/
CN(C)C(=O)c1ccc(CC2CCN(C(=O)CC3CCCCC3)CC2)cc1,i,?,11µM*,35µM*,i,15µM*,19µM*,3%,15µM*
Fc1ccc(CN2CCOC[C@H]2c2ncc(-c3ccc(F)cc3)[nH]2)cc1,-6%[88.5 µM],?,?,?,i,?,?,0%[86.2 µM],?
NC(=O)CN1CCCC(N2CCN(Cc3ccc4c(c3)OCO4)CC2)C1 (stereo not given),-7%,4%,3%,-5%,i,/,/,/,/
Cc1cc(=O)n(CC(=O)Nc2ccc(Cl)cc2F)c(N(C)Cc2ccccc2)n1,-12%,-33%,13µM*,?,i,24µM*,?,3%,?
CC(=O)c1ccc(NC(=O)N2C[C@@H]3C[C@H](C2)c2ccc(NC(=O)c4ccc(F)cc4)c(=O)n2C3)cc1,3%,i,4%,i,i,/,/,/,/
CCN(CC)C(=O)C[C@@H]1c2nc(NC(=O)c3cccs3)sc2C[C@@H]2[C@](C)(CO)[C@H](O)CC[C@]21C,0%,-7%,-15%,-23%,i,/,/,/,/
SMILES,GPT2 inhibitor,3T3 cytotox,hNpr1 antagonist,HEK cytotox,Luciferase inh,Npr1 antag conf,Npr2 selectivity,FLuc inh counter,GloSensor ctrl
CCS(=O)(=O)Nc1ccc(C(=O)N2CCC3(CCCN(C)C3=O)C2)cc1 (stereo not given),-15%,-17%,-1%,-25%,i,/,/,/,/
CC(C)OC(=O)N1CCC(COc2ccc3c(cnn3CC[S+](C)(=O)[O-])c2)CC1,?,?,16µM*,?,i,16µM*,22µM*,-12%[86.2 µM],14µM*
CC(C)C(=O)NCC1CN(Cc2ccccc2)C(=O)c2c(ccnc2-c2ccc(OCC(=O)O)cc2)O1 (stereo not given),-17%,?,5.6µM*,25µM*,i,5.4µM*,6.1µM*,3%,4.8µM*
Cc1ccccc1CN1CCc2nc(C(=O)NCc3ccncc3)oc2CC1,i,?,22µM*,?,i,31µM*,31µM*,-2%[86.2 µM],25µM*
O=C1COc2ccc(-c3ccc(Cl)cc3)nc2CN1Cc1ccccc1,-2%[88.5 µM],?,?,63µM*,i,31µM*,22µM*,3%[86.2 µM],?
CC(CCc1ccco1)NC(=O)CN1CCCc2nc(-c3ccccc3)ncc2C1=O (stereo not given),i,?,?,?,i,?,?,2%,?

# Screens: PubChem, National Center for Advancing Translational Sciences (NCATS)
